Test results taken from PubChem BioAssay (Tox21).
Results filed as inconclusive are left out. Active and inactive are the calls of the source. The call rests on the fitted dose curve; in most records, active means well fitted cell-killing curve with a large enough effect in the repeat runs (not every such curve was filed as active); inconclusive means weak or mixed curves, or effect the other way; inactive means no such curve, though single readings can be large or run the other way.

Assay: qHTS assay to identify small molecule antagonists of the farnesoid-X-receptor (FXR) signaling pathway - cell viability counter screen (AID 743221); further: nearly all actives have a fitted effect of over 50% in size
Conditions: FXR-bla HEK293T viability, CellTiter-Glo luminescence, 16 h; series mostly up to 62.6 µM
From the text: National Center for Advancing Translational Sciences [NCATS]
NIH Chemical Genomics Center [NCGC]
U.S. Environmental Protection Agency [EPA]
National Institutes of Environmental Health Sciences [NIEHS]
National Toxicology Program [NTP]
U.S. Food and Drug Administration [FDA]
The farnesoid-X-receptor (FXR), a nuclear hormone receptor, is highly expressed in liver, intestine, kidney and adrenal cortex. Natural ligands of FXR are the bile acids (Cholic acid, Chenodeoxy cholic acid etc). FXR is an important regulator of diverse metabolic pathways, including the bile acid homeostasis, lipid and glucose metabolisms. FXR regulates the expression of target genes by binding either as a monomer or as a heterodimer with the retinoid X receptor (RXR). Numerous studies have reported that FXR exerts protective function during cholestasis, diabetes, liver regeneration, and cancer. To identify compounds that inhibit FXR signaling, GeneBLAzer FXR-UAS-bla HEK 293T cell line (Invitrogen, Carlsbad, CA) containing a beta-lactamase reporter gene under the control of a UAS response element was used to screen the Tox21 10K compound library. The cytotoxicity of the Tox21 compound library against the FXR-bla cell line was tested in parallel by measuring the cell viability using CellTiter-Glo assay in the same wells.
Tox21 Assay Protocol Summary:
FXR-bla cells were dispensed at 5000 cells/5uL/well in 1536-well black wall/clear bottom plates using a Multidrop Combi (Thermo Fisher Scientific, Waltham, MA) dispenser. After the assay plates were incubated at 37 C and 5% CO2 for 5 h, 23 nL of compounds dissolved in DMSO, positive controls or DMSO only was transferred to the assay plate by a Pintool station (Kalypsys, San Diego, CA), followed by addition of 1 uL Chenodeoxycholic acid (50 uM, final concentration in the wells). The assay plates were incubated at 37C for 16 h. After 1 uL of LiveBLAzerTM B/G FRET substrate was added using a Bioraptr Flying Reagent Dispenser (FRD) workstation (Beckman Coulter, Indianapolis, IN), the plates were incubated at room temperature for 2 h, and fluorescence intensity was measured by an Envision plate reader (PerkinElmer, Shelton, CT). For cell viability readout that measures cytotoxicity, 4uL/well of CellTiter-Glo reagent was added into the assay plates using a Bioraptr FRD. After 30 min incubation at room temperature, the luminescence intensity in the plates was measured using a ViewLux plate reader (PerkinElmer).
On the % scale 0 is the no-effect control and ±100 the full control effect.

Row | SMILES | outcome | activity change, negative = cytotoxicity
1 | C#CCN[C@@H]1CCc2ccccc21 | inactive | –
2 | c1ccc(B(c2ccccc2)c2ccccc2)cc1 | inactive | –
3 | CC(C)c1ccc(C=O)cc1 | inactive | –
4 | CCC(=O)Oc1ccc2c(c1)CC[C@@H]1[C@@H]2CC[C@@]2(C)[C@H]1C[C@@H](OC(=O)CC)[C@@H]2OC(=O)CC | inactive | –
5 | CCn1cc(C(=O)O)c(=O)c2cnc(N3CCCC3)nc21 | – | -0.638% [at 13.2 µM] (inactive)
6 | CC(C)=CCC[C@@](C)(O)[C@H]1CC=C(C)CC1 | inactive | –
7 | O=C(O)c1cc2ccccc2nc1C(=O)O | inactive | –
8 | CC(C)(CO)C(O)C(=O)NCCCO (stereo not given) | inactive | –
9 | CC1c2ccccc2CN1NC(=O)c1ccc(Cl)c(S(N)(=O)=O)c1 (stereo not given) | inactive | –
10 | Cc1ncc([N+](=O)[O-])n1CC(C)O (stereo not given) | inactive | –
11 | CCC(C(=O)OCCN1CCOC(c2ccccc2)C1C)c1ccccc1 (stereo not given) | inactive | –
12 | CC1(C)Oc2ccc(C#N)cc2[C@@H](N2CCCC2=O)[C@@H]1O | inactive | –
13 | CN1CCOC(c2ccccc2)c2ccccc2C1 (stereo not given) | inactive | –
14 | CC(C)CCOC(=O)c1ccccc1 | inactive | –
15 | O=C(CN1CCNCC1)NC1CCCCC1 | inactive | –
16 | CCC(=O)c1c(O)cc(O)cc1O | inactive | –
17 | O=C(O)[C@H](O)c1ccccc1 | inactive | –
18 | O=C(Cn1ccnc1[N+](=O)[O-])NCc1ccccc1 | inactive | –
19 | C=CCSSCCC | inactive | –
20 | Cc1c(NC(=O)c2cccnc2)c(=O)n(-c2ccccc2)n1C | inactive | –

Row | SMILES | outcome | activity change, negative = cytotoxicity
21 | CCNC(=O)NCc1cccc(Cl)c1 | inactive | –
22 | CC(O)COC(C)(C)C (stereo not given) | inactive | –
23 | COC(=O)/C=C\C(=O)O | inactive | –
24 | OCCN1CCOCC1 | inactive | –
25 | O=C1CCC(=O)N1Cl | inactive | –
26 | CO[C@@]1(NC(=O)Cc2cccs2)C(=O)N2C(C(=O)O)=C(COC(N)=O)CS[C@@H]21 | inactive | –
27 | COc1nc(N)nc2nc[nH]c12 | inactive | –
28 | C[C@@H](O)C(=O)O | inactive | –
29 | O=C(O)CCCCCC(=O)O | inactive | –
30 | OC1OCCOC1O (stereo not given) | inactive | –
31 | N[C@@H](CSCCCO)C(=O)O | inactive | –
32 | COC(=O)CCCCC(=O)O | inactive | –
33 | C/C(CC(C)C)=N\O | inactive | –
34 | CCO[Si](CC)(OCC)OCC | inactive | –
35 | N#CCC(=O)NN | inactive | –
36 | Cc1ccc(C(=O)O)cc1[N+](=O)[O-] | inactive | –
37 | CCCCC1CCC(O)CC1 (stereo not given) | inactive | –
38 | CC/C(C)=N\O[Si](C)(O/N=C(\C)CC)O/N=C(\C)CC | inactive | –
39 | Nc1nc(-c2ccccc2)c(Br)c(=O)[nH]1 | inactive | –
40 | CCOc1cccc(N)c1 | inactive | –
